Compounds without any hit were thinned out: in the full panel of roughly 79,000, 15% have a hit. Activity calls are given as the source filed them. Cut-off read from the data, not from the text of the source: active = growth inhibition above about 70%; inactive = the rest.
Key:
[1] = NCI Yeast Anticancer Drug Screen. Data for the rad50 strain (AID 155);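 note: 0% = growth of vehicle-only cultures of the same strain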; conditions: S. cerevisiae rad50 strain growth inhibition; at 50.0 µM; active compounds read high
How it was run: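 Readout: growth inhibition relative to vehicle-treated cultures. Compound exposure was carried out in a genetically defined yeast strain deficient in DNA damage repair.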

[2] = NCI Yeast Anticancer Drug Screen. Data for the mec2-1 strain (AID 157); conditions: S. cerevisiae mec2-1 strain, at 50.0 µM, active compounds read high
How it was run: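 Test agents were screened against the mec2-1 yeast strain, with defined DNA repair or cell cycle alteration. Growth was scored as inhibition against vehicle-only controls.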

[3] = NCI Yeast Anticancer Drug Screen. Data for the sgs1 mgt1 strain (AID 161);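 note: 0% = growth of cultures given vehicle only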; conditions: S. cerevisiae sgs1 mgt1 strain, at 50.0 µM, active compounds read high
How it was run: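 Mutant yeast exposed to compound; growth scored against vehicle-only wells.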

[4] = NCI Yeast Anticancer Drug Screen. Data for the cln2 rad14 strain (AID 165);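 note: 0% = growth equal to vehicle treated cultures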; conditions: S. cerevisiae cln2 rad14 strain, at 50.0 µM, active compounds read high
How it was run: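 Growth of compound-exposed yeast (cln2 rad14 genotype) measured and expressed as inhibition relative to vehicle.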

[5] = NCI Yeast Anticancer Drug Screen. Data for the bub3 strain (AID 167); conditions: S. cerevisiae bub3 mutant strain, at 50.0 µM, active compounds read high
How it was run: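 Readout: yeast growth inhibition, expressed relative to vehicle-only wells. The test organism is a mutant strain from a panel with lesions in DNA repair or checkpoint genes.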

[6] = NCI Yeast Anticancer Drug Screen. Data for the mlh1 rad18 strain (AID 175); conditions: S. cerevisiae mlh1 rad18 strain growth inhibition; at 50.0 µM; active compounds read high
How it was run: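 In this whole-cell yeast screen, a strain with altered DNA damage repair is challenged with compound, and its growth is measured against matched vehicle-treated controls.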

Measured: growth inhibition

Cc1ccc(C=C(C(=O)O)C(=O)O)o1
inactive: [1] -21.3% | [2] -29.4% | [3] -17.6% | [4] -8.05% | [5] -13.4% | [6] -56.2%

CCC(=O)Nc1cc(Cl)ccc1Cl
inactive: [1] 34.2% | [2] 11.8% | [3] 10.4% | [4] 10.2% | [5] -8.9% | [6] 11.2%

CC1N=C(c2ccccc2)SC1C (stereo unspecified)
inactive: [1] -14.2% | [2] -18.4% | [3] -24.9% | [4] -49.4% | [5] -11% | [6] -38.3%

CC(CO)CCNc1ncnc2c1ncn2CCC(=O)OC(C)(C)C (stereo unspecified)
inactive: [1] -27.6% | [2] 16.4% | [3] -21.6% | [4] -20.6% | [5] -1.85% | [6] -9.65%

Cc1[nH]c(=O)nc2nc3ccc(Cl)cc3c(NCCNCCO)c12
inactive: [1] -37.5% | [2] -42.4% | [3] 24.1% | [4] 3.5% | [5] -0.9% | [6] -43.6%

CCN(CC)CCNc1cccc(Cl)c1
inactive: [1] 60.1% | [2] 9.25% | [3] 34.4% | [4] 25.2% | [5] 29.1% | [6] 47.5%

O=C(Cc1nc2sc3c(c2c(=O)[nH]1)CCCC3)Nc1ccccc1
inactive: [1] -3.1% | [2] -12.3% | [3] 0.05% | [4] 5.9% | [5] -4% | [6] -17.6%

O=C(CCC(CCC(=O)c1ccccc1)[N+](=O)[O-])c1ccccc1
inactive: [1] 3.15% | [2] -10.8% | [3] 7.65% | [4] 4.55% | [5] 14.2% | [6] 20.5%

CN(/N=C/c1ccccn1)C1=NCCCN1
inactive: [1] -20.2% | [2] -22% | [3] -23% | [4] 5.35% | [5] -5.4% | [6] -27%

O=[N+]([O-])c1ccc(N=C(Nc2ccc([N+](=O)[O-])cc2)c2ccccc2)cc1
inactive: [1] 12.1% | [2] -16.2% | [3] -1.6% | [4] -33.6% | [5] -12.6% | [6] -14.5%

Cc1c2ccnc(C#N)c2c(C)c2c1[nH]c1ccccc12
inactive: [1] -19.8% | [2] 3% | [3] -16.9% | [4] -13.3% | [5] 12.8% | [6] 7.5%

Cc1cc(C)cc(Cc2ccc3ccccc3c2)c1
inactive: [1] 2.9% | [2] -3.65% | [3] -1.15% | [4] -12.3% | [5] 9.45% | [6] 8.45%

COC(=O)C1C2OC(C(Br)C2Br)C1C(=O)O (stereo unspecified)
inactive: [1] -6.2% | [2] 2.2% | [3] 7.1% | [4] 2.2% | [5] 9.95% | [6] 3.8%

COc1cc(C(=O)NC(=S)Nc2csc(-c3ccc(F)cc3)n2)cc(OC)c1OC
inactive: [1] 14.9% | [2] -12.8% | [3] 8.65% | [4] 16.9% | [5] -0.75% | [6] 11.7%

O=C(O)c1ccccc1C(=O)NCc1ccc(Cl)cc1Cl
inactive: [1] -3.75% | [2] 22.6% | [3] 21.4% | [4] -7.3% | [5] 19.9% | [6] 38.8%

CCc1cnc(N)nc1N
inactive: [1] -0.6% | [2] 4.75% | [3] 5.85% | [4] 1.95% | [5] 0.95% | [6] 0.65%

CCN(CC)CC#CCOc1ccc(/C=C/c2ccccn2)cc1
inactive: [1] 0.35% | [2] -13.4% | [3] 7.1% | [4] -14% | [5] 5.65% | [6] -21.4%

NCc1ccc(S(=O)(=O)Nc2cc(Br)cc(Br)c2)cc1
inactive: [1] 16.4% | [2] 14.8% | [3] 30.2% | [4] 35.1% | [5] 12% | [6] 30.4%

CN1N=C(c2ccccc2)C(C(c2ccccc2[N+](=O)[O-])C2C(=O)N(C)N=C2c2ccccc2)C1=O (stereo unspecified)
inactive: [1] 46.8% | [2] 34.6% | [3] 8.5% | [4] 3.4% | [5] -3.4% | [6] -2.1%

CCCCCCCCCC(=O)OCC1OC(n2cc(F)c(=O)[nH]c2=O)C(NC(=O)OCc2ccccc2)C(OC(=O)CCCCCCCCC)C1O (stereo unspecified)
inactive: [1] -5.9% | [2] -10.2% | [3] -11.8% | [4] 6.9% | [5] -0.35% | [6] -21%

CC(=O)OCC(=O)[C@@]1(O)CC[C@H]2[C@@H]3C[C@H](Cl)C4=CC(=O)C=C[C@]4(C)[C@H]3C(=O)C[C@@]21C
inactive: [1] 15.4% | [2] 3% | [3] 47.5% | [4] 49.5% | [5] -7.75% | [6] 39.5%

CCOC(=O)c1cc(C)[nH]n1
inactive: [1] -37.9% | [2] -26.1% | [3] -6.75% | [4] -11.7% | [5] -26.9% | [6] 2.15%

COc1ccc(C(CCl)(CCl)c2ccc(OC)cc2)cc1
inactive: [1] 11.8% | [2] -40% | [3] 4.35% | [4] 15.3% | [5] 31.6% | [6] -9.9%

COc1cc(C)oc(=O)c1
inactive: [1] -6.1% | [2] 6.15% | [3] -2.45% | [4] -16.6% | [5] 8.1% | [6] 3.3%

O=C(CC(=O)C(F)(F)F)c1ccc2c(c1)Cc1ccccc1-2
inactive: [1] -10.2% | [2] 28.9% | [3] 3.75% | [4] 14.9% | [5] -2.7% | [6] 23.6%

Cc1cccc(C(C)C)c1NC(=O)C(=O)C(C#N)c1ccc(CC#N)cc1 (stereo unspecified)
inactive: [1] -27.9% | [2] 2.4% | [3] 17.9% | [4] -40% | [5] 1.55% | [6] 14.2%

NNC(=O)C1=NN(c2ccccc2)C(=O)C1
inactive: [1] 39.3% | [2] 12.8% | [3] 33.6% | [4] -12.9% | [5] 36.8% | [6] 42.1%

COC(=O)c1c(C(=O)c2ccccc2)nn2c(-c3ccccc3)c(-c3ccccc3)c(-c3ccccc3)c(-c3ccccc3)c12
inactive: [1] 10.3% | [2] -1.6% | [3] -23.6% | [4] 7.05% | [5] -1.1% | [6] 0.1%

Cc1c2oc3c(C)ccc(C(=O)NCc4cccnc4)c3nc-2c(C(=O)NCc2cccnc2)c(N)c1=O
inactive: [1] 42.6% | [2] -0.85% | [3] -6.85% | [4] 7.55% | [5] 2.6% | [6] 13.1%

Cc1ccc([B-]23OCC[N+]2(CNC(=O)c2ccccc2O)CCO3)cc1 (stereo unspecified)
inactive: [1] 25.6% | [2] -4.4% | [3] 4.1% | [4] 3.6% | [5] 4.05% | [6] 12.8%

COc1cc(/C=C2/Cc3ccccc3C2=O)ccc1O
inactive: [1] 47% | [2] 24.1% | [3] 20.4% | [4] 22.9% | [5] 26.7% | [6] 26.6%

Fc1ccc(C2(c3ccc(F)cc3)CCCO2)cc1
inactive: [1] 4.4% | [2] -22.4% | [3] -6.15% | [4] 25.7% | [5] -4.1% | [6] 6.2%

O=S(=O)(CCl)Nc1ccncc1
inactive: [1] -16.6% | [2] -9.6% | [3] -25.6% | [4] -77.2% | [5] 3.1% | [6] -16.8%

CN(C)C(=O)C1Cc2ccccc2CC1C(=O)N(C)C (stereo unspecified)
inactive: [1] -0.4% | [2] -0.55% | [3] 0.85% | [4] -21.5% | [5] -3.6% | [6] -9.75%

O=C(O)CC(Sc1ccccc1)c1ccccc1 (stereo unspecified)
inactive: [1] 12.9% | [2] -9.2% | [3] -2.8% | [4] 32% | [5] 45.7% | [6] 7.7%

C1=C(N2CCOCC2)CCC(N2CCOCC2)=C1
inactive: [1] -2.85% | [2] 21.9% | [3] 20.8% | [4] 41.9% | [5] -8.65% | [6] -12.2%

COc1ccc(C2=Nc3c(nc(SC)[nH]c3=O)NC(c3ccccc3)C2)cc1 (stereo unspecified)
inactive: [1] 9.45% | [2] 9.3% | [3] 19.3% | [4] 6.15% | [5] 28.3% | [6] -3.15%

OCCNc1ncnc2ccccc12
inactive: [1] -16.6% | [2] -1.7% | [3] 4.35% | [4] -4.7% | [5] 6.15% | [6] -18.9%

O=C(O)c1cc(/C=C/c2cc(O)ccc2O)ccc1O
inactive: [1] -14.7% | [2] -21.8% | [3] -24.8% | [4] -2.05% | [5] -33.4% | [6] -39.6%

CC(O)c1cccc(NC(=O)Nc2ccc(Cl)c(Cl)c2)c1 (stereo unspecified)
inactive: [1] 12% | [3] 70% | [4] 1.15% | [5] 43.8% | [6] 54.5%
active: [2] 83.4%

O/N=C(/c1ccccc1)C1CCCCC1
inactive: [1] 20.7% | [2] -1.05% | [3] 13% | [4] -0.15% | [5] -8.5% | [6] 10.3%

Source: PubChem BioAssay (NCI)
